Data as given in the supplement of paper PMC6555819.

tested on: VDR:RXRa (NR concentration 270 nM, RXRa partner concentration 90 nM); test: PBM binding z-score (relative to random genomic background probes); higher = stronger binding; sequences stand for … in GC…GCGATTGACAGCGTAGAATGAAGG
Experimental: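 Protein-binding microarray (Agilent 4x180K custom design, double-stranded 60-nt probes: 5' GC cap, 34-nt variable region, 24-nt constant primer region; full probe sequence given). Purified or IVT nuclear receptor:RXRα heterodimers (3:1 NR:RXRα, mostly 270:90 nM) or homodimers were incubated for 1 h in PBS with 2% milk and no ligand, then detected with Alexa488 antibodies. Fluorescence from o1-orientation probes (~5 replicates averaged) was converted to z-scores against 500 random hg19 background probes. Variable regions are seed direct-repeat (DR0–DR5) sites, all their single-nucleotide variants and half-site ablations.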

**Q.** Which PBM binding z-score does the source give for AGTCAAAGTTCAGGGCGAGGTAACGTAAAGCACG here?
**A.** Its PBM binding z-score is 3.27.

**Q.** With CTTCCAAGGTCAAAGGTCAGTGAAGAGATGACGG as the sequence, how does the PBM binding z-score read?
**A.** Its PBM binding z-score is 6.57.

**Q.** Which PBM binding z-score does the source give for TCATATAGGTAAAAGGTGAAAGTTGGTGTGGTAA here?
**A.** Its PBM binding z-score is 1.88.

**Q.** Which PBM binding z-score does the source give for TTACCAAGGTGAAGGCCGTTGATCCCTCTGTAGA here?
**A.** The PBM binding z-score was -0.121.

**Q.** How did the PBM binding z-score turn out when AATACAGGGTCACTAGGCTAGAGTAGGTACGAAT was run?
**A.** The PBM binding z-score was 4.05.

**Q.** Which PBM binding z-score does the source give for AGAATGAGGTTACCAAAGATCAGGTAAACGCTTG here?
**A.** The PBM binding z-score was 1.44.

**Q.** How did the PBM binding z-score turn out when ACTAGCAGGCCAACTTTGGGTCACTCAAACAAAG was run?
**A.** Its PBM binding z-score is 0.536.

**Q.** With TGAAGGAGGTTATAAGATCAGGGAACGTTGCAAA as the sequence, how does the PBM binding z-score read?
**A.** Its PBM binding z-score is 0.323.

**Q.** For TTACCAAGGTGAAGGTCGTTCATCCCTCTGTAGA, which PBM binding z-score is on record?
**A.** Its PBM binding z-score is 1.74.

**Q.** For CCTCGGAGGACAGAATGTCAGAGCTGTCCGCTTT, which PBM binding z-score is on record?
**A.** Its PBM binding z-score is -0.778.

**Q.** For GCTTACGGGTCAAAGGATATAGCATGAATAGAAT, which PBM binding z-score is on record?
**A.** The PBM binding z-score was 3.16.

**Q.** How did the PBM binding z-score turn out when TAGCATAGGTCAGATCGGGCCAGTATACGCTATA was run?
**A.** The PBM binding z-score was 1.77.

**Q.** How did the PBM binding z-score turn out when CCTACTGGGCCAAAAGGGTCATTGATGCCGATAA was run?
**A.** Its PBM binding z-score is 4.44.

**Q.** How did the PBM binding z-score turn out when ATATGTAGGTTACACCCGGGTCATTCAGGCTATG was run?
**A.** Its PBM binding z-score is 4.27.

**Q.** Which PBM binding z-score does the source give for AGTCAAAGTTCACTAGGTAACGGAAGATTCAGCT here?
**A.** Its PBM binding z-score is 3.97.

**Q.** How did the PBM binding z-score turn out when AGAAGGAGGGCACGCTGAGTTGATAGCAGAGTAG was run?
**A.** The PBM binding z-score was 1.41.

**Q.** How did the PBM binding z-score turn out when ACTTACGGGTCAACGAGGTTATACCACGCGTATA was run?
**A.** Its PBM binding z-score is 7.92.

**Q.** How did the PBM binding z-score turn out when GGAACGAGGGCAAAGTTGATAGCGTCTGTCGACG was run?
**A.** Its PBM binding z-score is 1.39.

**Q.** With GCTTACCGGTCAAAGGTTATAGCATGAATAGAAT as the sequence, how does the PBM binding z-score read?
**A.** Its PBM binding z-score is 2.81.

**Q.** TCTGCTAGCTCAACGATGGTCAGCTAATCTGCTA was tested. Which PBM binding z-score did it give?
**A.** Its PBM binding z-score is -0.662.

**Q.** Which PBM binding z-score does the source give for CGTCCTAGGTCAGAGAGGTCAGTGAATGCCGAGT here?
**A.** The PBM binding z-score was 6.8.

**Q.** For ACTAGCAGGCCAAGGTTCACTCAAGATTAGTCCG, which PBM binding z-score is on record?
**A.** Its PBM binding z-score is 2.01.

**Q.** Which PBM binding z-score does the source give for ACAGACAGGTGAGTGATGGTAACTCAGCTGGACG here?
**A.** The PBM binding z-score was -0.122.

**Q.** How did the PBM binding z-score turn out when ATATGTAGGTTGCATCCGGGTCATTCAGGCTATG was run?
**A.** Its PBM binding z-score is 3.47.

**Q.** For CGTCCAAGGTCAATGCTAGGTCCGTGAAAGCATT, which PBM binding z-score is on record?
**A.** The PBM binding z-score was 3.86.

**Q.** For TCATATAGGTAAAGAGGTGAAAGTCCGTAAGTTA, which PBM binding z-score is on record?
**A.** The PBM binding z-score was 1.45.

**Q.** How did the PBM binding z-score turn out when CGTAAAAGTTCAAGGTAACGTAACAGAAAGCAGC was run?
**A.** The PBM binding z-score was 3.38.

**Q.** Which PBM binding z-score does the source give for ACAGACAGGTGAGTGAAGGTAACTGAGCTGGACG here?
**A.** The PBM binding z-score was -0.202.

**Q.** For CGTCCAAGGTCATAGGAGGTCAGTCAAGACAGAT, which PBM binding z-score is on record?
**A.** The PBM binding z-score was 6.72.

**Q.** Which PBM binding z-score does the source give for GGAACGAGGGCAAGTTGATATCAGAGTTTGATGG here?
**A.** Its PBM binding z-score is 1.42.

**Q.** For CCTGCTAGGTGATGGTCAGCTAATCTACAGTATG, which PBM binding z-score is on record?
**A.** Its PBM binding z-score is -0.759.

**Q.** How did the PBM binding z-score turn out when TCTGCTAGGTCAACGATGGTCAGATAATCTGCTA was run?
**A.** The PBM binding z-score was 1.78.

**Q.** For GATACAGGGTCAGCTAGAGGCCAGAGTATGGAAA, which PBM binding z-score is on record?
**A.** The PBM binding z-score was 3.33.

**Q.** How did the PBM binding z-score turn out when GCTAGTTGGTCAGTCAAAGGTCACACACCGGTCG was run?
**A.** Its PBM binding z-score is 4.3.

**Q.** Which PBM binding z-score does the source give for ATATGCAGGTTACATCCGGGTCATTCAGGCTATG here?
**A.** Its PBM binding z-score is 4.47.

**Q.** With CGTCCAAGGTCAAGGTCAGGGAAAGAGACTCGAA as the sequence, how does the PBM binding z-score read?
**A.** Its PBM binding z-score is 4.97.

**Q.** How did the PBM binding z-score turn out when TTACCAAGGTGAGCTGAGGTCGTTCATCCAACTC was run?
**A.** The PBM binding z-score was 4.32.

**Q.** Which PBM binding z-score does the source give for AATACAGGGTCATCGTAGGCCAGAGCACGCACAG here?
**A.** The PBM binding z-score was 5.2.

**Q.** Which PBM binding z-score does the source give for CTCGGAAGGTCGGTTGAGGTGAGTATACGGATAA here?
**A.** Its PBM binding z-score is 1.

**Q.** TGTCAAAGTTCAAAGGTAACCTAAGTATCCACAC was tested. Which PBM binding z-score did it give?
**A.** Its PBM binding z-score is 5.12.
